Rows were chosen to be rich in hits. Some 1.3% of all compounds tested hit in one or more screens of this group.
MEX-5 binding – MEX-5 zinc finger RNA-binding disruptors – biochemical, C. elegans, fluorescence polarization, MLPCN library, primary screen; AID 1832, 2009; actives 0.38% (n = 300,000); activity score (negative = inhibition of binding), % at 10 µM; Zinc finger protein mex-5 (Caenorhabditis elegans), Q9XUB2; MEX-5/FITC-TCR2 RNA binding; stronger effect = lower value;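 active = inhibition past about -25% in most replicates, and total fluorescence under double the plate's negative control median, limit read from the data; inconclusive = replicates evenly split on the limit, or fluorescence at least double controls; inactive = too little inhibition in most replicates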;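 also: 0% = DMSO and -100% = 5 µM competing unlabeled TCR2 RNA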
BCLXL inh – inhibitors of human Bcl-xL, primary screen, biochemical, fluorescence polarization, HTS | Bcl-2-like protein 1 (Homo sapiens), Q07817 | GST-Bcl-xL / FITC-Bim BH3 peptide fluorescence polarization | inhibition, % at 10.9 µM | actives 0.7% (n = 320,000);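 active = inhibition above the mean of all tested compounds plus 3 SD, cutoff set per campaign, cut at about 30% in these data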;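 also: 0% = DMSO wells and 100% = unlabeled Bim-BH3 peptide competitor; inhibitors lower millipolarization by displacing the labeled peptide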
Target sequence (Q07817 whole entry, looked up): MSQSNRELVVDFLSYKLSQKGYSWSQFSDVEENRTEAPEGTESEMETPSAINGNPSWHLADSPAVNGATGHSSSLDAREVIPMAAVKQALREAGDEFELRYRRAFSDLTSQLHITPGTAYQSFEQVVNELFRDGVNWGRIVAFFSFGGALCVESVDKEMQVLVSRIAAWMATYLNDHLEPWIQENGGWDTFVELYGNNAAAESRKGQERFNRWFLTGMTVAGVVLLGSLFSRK
EBV gp42 block – Epstein-Barr virus gp42 inhibitors, primary screen, biochemical, uHTS, fluorescence polarization; actives 0.42% (n = 220,000); Glycoprotein 42 (Epstein-Barr virus (strain AG876)), Q1HVG2; inhibition, % (tested at 21.74 µM); AID 1085, 2008; Fluorescence polarization binding assay, mP read-out; in the data active = inhibition above about 50%
Target sequence (Q1HVG2 whole entry, looked up): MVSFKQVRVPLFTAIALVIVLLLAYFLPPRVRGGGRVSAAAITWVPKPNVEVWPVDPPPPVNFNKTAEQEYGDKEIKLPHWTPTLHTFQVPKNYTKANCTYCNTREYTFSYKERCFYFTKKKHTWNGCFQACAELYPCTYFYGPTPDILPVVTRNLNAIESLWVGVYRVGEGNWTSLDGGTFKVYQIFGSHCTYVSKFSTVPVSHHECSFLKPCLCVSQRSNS
E coli Lon inh – inhibitors of E. coli Lon protease, primary screen, biochemical, fluorescence polarization. inhibition, % at 7.94 µM. actives 0.42% (n = 360,000). purified E. coli Lon protease. P0A9M0; in the data active = inhibition above about 13%, passing the limit was not always enough;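 also: 0% = enzyme with probe and DMSO and 100% = no enzyme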
GLD-1 TGE inh – GLD-1/TGE RNA complex disruptors, primary screen, biochemical, fluorescence polarization | Female germline-specific tumor suppressor gld-1 (Caenorhabditis elegans), Q17339 | purified GLD-1 + fluorescein TGE RNA | inhibition, % at 5.96 µM | actives 0.44% (n = 320,000) | AID 2280, 2010;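 active = percent inhibition above a per-plate cutoff, the plate mean of test compounds plus 3 SD, cut at about 30% in these data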;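 also: 0% = DMSO wells with GLD-1 and probe and 100% = wells lacking GLD-1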
Active calls of the source: *; ? = inconclusive; . = not tested or not shown; + = active, no number; ! = a repeat was not active.

SMILES | MEX-5 binding | BCLXL inh | EBV gp42 block | E coli Lon inh | GLD-1 TGE inh
OC(Cc1cccc(Br)c1)c1ncc(-c2cccc(C(F)(F)F)c2)[nH]1 (stereo unspecified) | . | . | . | 14 | .
Cn1cnc2c(cnn2C)c1=N | . | . | . | -2 | .
Cc1cc2cc(CNC(=O)c3cc4ccccc4o3)ccc2n1C | -2 | 31* | 5 | . | 39*
COc1ccc([N+](=O)[O-])cc1NC(=O)C1CCCCC1C(=O)O (stereo unspecified) | 1 | 4 | -9 | 5 | 3
CCCOc1cc(N)ccc1C(=O)OCCN(CC)CC | . | 3 | . | 6 | 1
COc1ccccc1CN(Cc1cc2cc3c(cc2[nH]c1=O)OCCO3)Cc1nnnn1Cc1ccco1 | 4 | 32* | -7 | 3 | 14
S=C(Cc1ccccc1)Nc1ccccc1 | . | . | . | -1 | .
COc1ccc2nc3cc(Cl)ccc3c(Nc3cc(CN4CCCC4)c(O)c(CN4CCCC4)c3)c2n1 | -36* | 5 | . | 4 | -1
O=C(c1cccc(N2C(=O)c3ccccc3C2=O)c1)N1CCCCCC1 | 0 | -1 | -3 | -12 | 0
CCn1ccnc1CN(C)Cc1c(C(=O)N2C[C@@H](C)O[C@@H](C)C2)nc2ccc(Cl)cn12 | -2 | . | . | -17 | .
Nc1cc(N)c(OCC(F)(F)F)cc1OCC(F)(F)F | -1 | 39* | 7 | 10 | 30
COc1ccc(C(=O)c2sc3nc(C)cc(-c4cccs4)c3c2N)cc1OC | -53* | 6 | 61* | -200 | 5
Cc1ccc(/C=C/C(=O)O)cc1S(=O)(=O)N1CCc2ccccc2C1 | 2 | 0 | -10 | 3 | 0
Cc1ccc2[nH]c3c(c2c1)CN(C(=O)CN1CCCCC1)CC3 | -6 | 9 | -3 | . | 14
Cn1cc(/C=C/c2cc[n+](C)cc2)c2cc(Cl)ccc21 | ? | 15 | . | -287 | 52*
CC(C)(C)c1cc[n+](C2=C([O-])c3ccccc3C(=O)/C2=N\S(=O)(=O)c2ccccc2)cc1 | -3 | 2 | 3 | 0 | 2
O=[N+]([O-])c1cccc(-c2ncc3ccccn23)c1 | -2 | -7 | -16 | -4 | 5
CN1CCC2(CC1)C1CN(C)CC=C1C(C#N)=C(N)C2(C#N)C#N (stereo unspecified) | ? | 120* | 76*! | 0 | 20
O=C(CSc1nnc(-c2cccc(F)c2)o1)N1CCCC1 | -3 | 3 | . | 9 | 2
O=C1C=C(O)c2c(O)cc(O)c(O)c2C1=O | -100* | 27 | . | -3 | 7
C(=N\Nc1nc2ccccc2s1)/c1ccccn1 | -8 | 32* | 2 | . | -3
Cc1cccc(OCc2nnc(SCC(=O)O)n2-c2ccccc2)c1 | 0 | -5 | . | -8 | -7
CCCn1c(=N)c(C(=O)NCC2CCCO2)cc2c(=O)n3cccc(C)c3nc21 (stereo unspecified) | -27* | 11 | -5 | -4 | -2
CC1Cc2ccccc2N1Cc1cc(=O)n2ccsc2n1 (stereo unspecified) | . | 33* | 29 | 10 | 11
O=C(O)C1Cc2c([nH]c3ccccc23)C(c2ccc3c(c2)OCO3)N1 (stereo unspecified) | -6 | 52* | -10 | -1 | 14
SMILES | MEX-5 binding | BCLXL inh | EBV gp42 block | E coli Lon inh | GLD-1 TGE inh
Cc1ccc(Nc2ccc([N+](=O)[O-])ccc2=O)cc1 | -28* | -2 | . | 6 | -2
Cc1cc(C(=O)NC2CCCCCCC2)ccc1[N+](=O)[O-] | -1 | 13 | . | -5 | 10
CCCNC(=O)c1cc(S(=O)(=O)N2CCCCC2)ccc1N1CCOCC1 | 3 | 6 | . | -10 | 2
O=C(O)C1Nc2c(O)cc(Cl)c([N+](=O)[O-])c2C2C=CCC12 (stereo unspecified) | -60* | 78* | 87* | -9 | 6
N#Cc1c(N(CCO)CCO)nc(N)c2c(N)nc3c(c12)CC(=O)N3Cc1cccs1 | -1 | 63* | 21 | -7 | 16
O=C(NCc1ccccc1)C(c1cccnc1)N(C(=O)c1csnn1)c1ccccc1 (stereo unspecified) | 0 | 5 | . | -3 | -1
Nc1c(C(=O)Nc2nc3ccccc3s2)sc2nc(-c3cccs3)ccc12 | -46* | 25 | 35 | 10 | -5
COc1ccc2nc3cccc(OC)c3nc2c1 | 1 | 46* | 26 | 7 | 24
Cn1c(=O)c2c(ncn2CC(=O)OCC(=O)NCc2ccccc2Cl)n(C)c1=O | -2 | 4 | -13 | -1 | -3
CCN1C[C@@H]2[C@@H]3C(=O)N(Cc4ccccc4)C(=O)[C@@H]3[C@](CC)(C1=O)N2C(=O)c1ccc(F)cc1 | . | . | . | 2 | .
O=C(CN1CCCc2ccccc21)NCc1ccc2c(c1)OCO2 | -1 | 47* | -10 | -73 | -51
Cc1ccc(N=Cc2sc(O)c3ccccc23)c(C)c1 | -31* | -17 | -128 | 10 | -136
CCN(CC)C(=O)Cn1c(=O)c2ccccc2n2c(=S)sc(-c3cccc(C)c3)c12 | -67* | -3 | -65 | -5 | -6
c1ccc(C(c2nnnn2C2CCCCC2)N2CCc3ccccc3C2)nc1 (stereo unspecified) | 0 | 30* | -5 | -1 | 25
O=C(CSc1nc2nn(-c3ccccc3)c(=O)c-2c2n1CCCCC2)c1ccc(O)c(O)c1 | . | 21 | . | -5 | -1
Cc1cc[n+](C2=C([O-])c3ccccc3C(=O)/C2=N\S(=O)(=O)c2cccs2)cc1C | -34* | 7 | -4 | -1 | 0
N#Cc1c2ccccc2nc2ccccc12 | 2 | 37* | -15 | -7 | 6
COc1cc2c(cc1OC)CN(c1ccc(-c3ccccc3OC)nn1)CC2 | -3 | 54* | -5 | 11 | -16
O=C(NC(=S)NCc1cccnc1)c1cc(Br)ccc1Cl | 3 | 0 | . | -6 | -3
CC(C)C(=O)N1CCC1(C)C(=O)NCc1ccc(C(C)(C)C)cc1 (stereo unspecified) | . | . | . | 2 | .
COc1ccc(N=C2NC(=O)S/C2=C\c2ccc(N(C)C)cc2)cc1 | 2 | -65 | 95* | -88 | 14
CCn1c(SCc2ccc(C(=O)Nc3nccs3)cc2)nnc1-c1ccc(N)cc1 | 2 | 5 | 53* | 2 | 11
CCN1CCc2nc3sc(C(=O)N4CCc5ccccc5C4)c(N)c3cc2C1 | 0 | 29 | . | -15 | 22
Cc1ccc(-c2csc(NC(=O)c3ccccc3F)c2C(=O)O)cc1 | 0 | 11 | . | 3 | -4
COCC(C)N1C(=O)Cc2c1nc(N)c1c(N)nc(N3CCN(c4ccccc4F)CC3)c(C#N)c21 (stereo unspecified) | 1 | 23 | 9 | -6 | 1
